Among the data in PubChem BioAssay (Tox21) are Potency, activity, negative = inhibition and activity change, negative = inhibition values, retold here.

The target of assay [1] is Acetylcholinesterase (Homo sapiens) (UniProt P22303). Briefly: Acetylcholinesterase (AChE) small molecule antagonists: colormetric cell-based qHTS assay (AID 1347395). Further: nearly all actives have a fitted effect of over 30% in size. Further: potency means the concentration at half of the fitted maximal effect. In outline: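 Homogeneous whole-cell format. SH-SY5Y cells seeded overnight, dosed with compound (30 min, 37 C, 5% CO2), then given DTNB/acetylthiocholine cocktail for 90 min at 37 C; colorimetric signal.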
Sequence of Acetylcholinesterase (Homo sapiens) (P22303 whole entry, looked up): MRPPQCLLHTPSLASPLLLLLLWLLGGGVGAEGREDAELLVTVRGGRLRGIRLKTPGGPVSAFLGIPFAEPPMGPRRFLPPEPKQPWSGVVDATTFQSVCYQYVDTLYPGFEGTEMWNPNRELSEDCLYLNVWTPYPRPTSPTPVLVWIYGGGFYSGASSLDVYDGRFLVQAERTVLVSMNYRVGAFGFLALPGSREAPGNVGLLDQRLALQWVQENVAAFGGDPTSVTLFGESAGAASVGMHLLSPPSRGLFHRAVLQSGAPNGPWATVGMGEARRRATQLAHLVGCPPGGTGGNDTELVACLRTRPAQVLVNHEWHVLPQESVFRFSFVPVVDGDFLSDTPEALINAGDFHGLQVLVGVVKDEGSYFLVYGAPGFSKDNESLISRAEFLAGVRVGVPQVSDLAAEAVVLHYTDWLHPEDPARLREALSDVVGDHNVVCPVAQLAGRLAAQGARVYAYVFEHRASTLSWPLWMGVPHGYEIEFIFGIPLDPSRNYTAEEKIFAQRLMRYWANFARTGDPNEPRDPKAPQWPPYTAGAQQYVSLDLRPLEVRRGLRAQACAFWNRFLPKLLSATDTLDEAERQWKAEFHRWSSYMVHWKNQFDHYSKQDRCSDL
Background: Quantitative high-throughput screening tests each substance at several concentrations.

The target is the same in assay [2]. Put plainly: Acetylcholinesterase (AChE) small molecule antagonists: enzyme-based qHTS assay (AID 1347397). Further: nearly all actives have a fitted effect of over 55% in size. Further: potency means the concentration at half of the fitted maximal effect. The settings on record: Potency: AChE enzyme activity inhibition; outcome: AChE enzyme activity inhibition. In outline: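 Colorimetric DTNB readout of acetylthiocholine hydrolysis, 10 min at room temperature, after 30 min room-temperature exposure of 50 mU/mL recombinant human enzyme to compound; DMSO vehicle control.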

For assay [3] the target is unchanged. Put plainly: Acetylcholinesterase (AChE) small molecule antagonists: fluorescence cell-based qHTS assay (AID 1347398). Further: nearly all actives have a fitted effect of over 50% in size. Further: potency means the concentration at half of the fitted maximal effect. The settings on record: Potency: AChE activity; outcome: AChE activity. In a few lines:
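Cellular AChE activity read as thiocholine from acetylthiocholine hydrolysis, detected by Thiolite Green fluorescence at 490/520 nm after 40 min at room temperature. Compounds were pre-incubated 30 min at 37 C on adherent SH-SY5Y cells.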

The target is the same in assay [4]. Put plainly: Acetylcholinesterase (AChE) small molecule antagonists: enzyme-based qHTS assay with human liver microsomes (AID 1347399). Further: nearly all actives have a fitted effect of over 60% in size. The settings on record: Potency: qHTS inhibition; outcome: qHTS inhibition. In outline: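 Recombinant human AChE (50 mU/mL in the enzyme mix) and human liver microsomes (0.25 mg/mL final) were preincubated with compound and NADPH (0.25 mg/mL final) for 30 min at 37 C. Acetylthiocholine/DTNB was then added; thiocholine was read colorimetrically after 10 min at room temperature.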

Molecules are shown by their SMILES. A number with no mark means an inactive call. Results filed as inconclusive are left out. Activity calls are given as the source filed them. The call rests on the fitted dose curve.
On the % scale 0 is the no-effect control and ±100 the full control effect.

As for `O=c1cc(CO)occ1O`, the Potency entry in assay [1], in assay [2], in assay [3] and in assay [4] was “inactive” each time.
With `NS(=O)(=O)c1ccccc1Cl`, the Potency result in assay [1], in assay [2], in assay [3] and in assay [4] was “inactive” in each case.
On to `O=C(NN1CCCC1)NS(=O)(=O)c1ccc(Cl)cc1`, for which the Potency result in assay [1], in assay [2], in assay [3] and in assay [4] was “inactive” in each case.
For `CCCC1CCOC(C)S1` (stereo not given), the Potency result in assay [1], in assay [2], in assay [3] and in assay [4] was “inactive” each time.
On to `C=C(C)CCCC`, for which the Potency result in assay [1], in assay [2], in assay [3] and in assay [4] was “inactive” throughout.
`CCCCC(CC)CN` (stereo not given): the Potency entry in assay [1], in assay [2], in assay [3] and in assay [4] was “inactive” throughout.
Consider `Nc1cccc(S(=O)(=O)O)c1`, for which the Potency entry in assay [1], in assay [2], in assay [3] and in assay [4] was “inactive” each time.
Regarding `COc1ccc(/C=C/S(=O)(=O)NC(=O)c2ccc(C)cc2Cl)cc1`, the Potency entry in assay [1], in assay [2], in assay [3] and in assay [4] was “inactive” in each case.
For the molecule `CCN(CC)C(=O)N1CCN(C)CC1`, the Potency result in assay [1], in assay [2], in assay [3] and in assay [4] was “inactive” each time.
`COC(=O)c1cc(C(=O)OC)cc(S(=O)(=O)O)c1`: the Potency entry in assay [1], in assay [2], in assay [3] and in assay [4] was “inactive” throughout.
On to `CC(C)C(=O)OCC(C)(C)C(O)C(C)C` (stereo not given), for which the Potency result in assay [1], in assay [2], in assay [3] and in assay [4] was “inactive” throughout.
Turning to `O=C(O)[C@@H]1[C@H]2C[C@H]3c4[nH]c5ccccc5c4CCN3C[C@@H]2CC[C@@H]1O`, the Potency entry in assay [1], in assay [2], in assay [3] and in assay [4] was “inactive” each time.
`CCC(CO)(CO)COCC(CC)(CO)CO`: the Potency result in assay [1], in assay [2], in assay [3] and in assay [4] was “inactive” in each case.
On to `CCOC(=O)CS`, for which the Potency result in assay [1], in assay [2], in assay [3] and in assay [4] was “inactive” in each case.
`O=C(O)c1ccc(CO)o1`: the Potency entry in assay [1], in assay [2], in assay [3] and in assay [4] was “inactive” each time.
Turning to `C[C@@H](c1ncncc1F)C(O)(Cn1cncn1)c1ccc(F)cc1F` (stereo not given in full), the Potency result in assay [1], in assay [2], in assay [3] and in assay [4] was “inactive” each time.
As for `C=CC1CO1` (stereo not given), the Potency entry in assay [1], in assay [2], in assay [3] and in assay [4] was “inactive” in each case.
With `COc1cc(C)ccc1C(C)C`, the Potency entry in assay [1], in assay [2], in assay [3] and in assay [4] was “inactive” throughout.
With `CC(=O)c1ccc2c(c1)N(CCCN1CCC(CCO)CC1)c1ccccc1S2`, the Potency is 38900 nM (active) in assay [1] and 17400 nM (active) in assay [3]. Moreover, the Potency result in assay [2] and in assay [4] was “inactive” throughout.
On to `CCN(CC)CCNC(=O)COc1ccc(Cl)cc1`, for which the Potency result in assay [1], in assay [2], in assay [3] and in assay [4] was “inactive” in each case.
On to `C=CC(C)(O)CCCC(C)CCCC(C)CCCC(C)C` (stereo not given), for which the Potency result in assay [1], in assay [2], in assay [3] and in assay [4] was “inactive” each time.
As to `CCCCCCCCCCOCC(O)CN` (stereo not given), the Potency entry in assay [1], in assay [2], in assay [3] and in assay [4] was “inactive” in each case.
Consider `Clc1ccc2n[nH]nc2c1`, for which the Potency result in assay [1], in assay [2], in assay [3] and in assay [4] was “inactive” each time.
For `O=C1CC[C@@H](C(=O)O)N1`, the Potency entry in assay [1], in assay [2], in assay [3] and in assay [4] was “inactive” throughout.
Take `COC(=O)CS`: the Potency result in assay [1], in assay [2], in assay [3] and in assay [4] was “inactive” throughout.
`CC1OCCC1=O` (stereo not given): the Potency result in assay [1], in assay [2], in assay [3] and in assay [4] was “inactive” each time.
Take `COc1ccc(OC)c(Cl)c1`: the Potency result in assay [1], in assay [2], in assay [3] and in assay [4] was “inactive” in each case.
Take `NCc1ccco1`: the Potency result in assay [1], in assay [2], in assay [3] and in assay [4] was “inactive” in each case.
Regarding `COc1ccc2[nH]c(S(=O)Cc3ncc(C)c(OC)c3C)nc2n1` (stereo not given), the Potency entry in assay [1], in assay [2], in assay [3] and in assay [4] was “inactive” in each case.
Take `Cc1ccc2c(c1[N+](=O)[O-])C(=O)c1ccccc1C2=O`: the Potency is 781 nM (active) in assay [1], 1390 nM (active) in assay [2] and 392 nM (active) in assay [3]. Moreover, in assay [4], the Potency entry was “inactive”.
For the molecule `Cc1c[nH]c(=S)[nH]c1=O`, the Potency result in assay [1], in assay [2], in assay [3] and in assay [4] was “inactive” in each case.
Take `O=C1OC(=O)C2CCCCC12` (stereo not given): the Potency entry in assay [1], in assay [2], in assay [3] and in assay [4] was “inactive” in each case.
As for `O=c1c(O)c(-c2ccc(O)cc2O)oc2cc(O)cc(O)c12`, the Potency entry in assay [1], in assay [2], in assay [3] and in assay [4] was “inactive” each time.
On to `COc1ccc2c(c1)C(=O)N(CCc1ccc(S(=O)(=O)NC(=O)NC3CCCCC3)cc1)C(=O)C2(C)C`, for which the Potency result in assay [1], in assay [2], in assay [3] and in assay [4] was “inactive” each time.
With `O=C(OCCN1CCOCC1)c1cccnc1Nc1cccc(C(F)(F)F)c1`, the Potency entry in assay [1], in assay [2], in assay [3] and in assay [4] was “inactive” in each case.
On to `OCC(O)c1ccccc1` (stereo not given), for which the Potency entry in assay [1], in assay [2], in assay [3] and in assay [4] was “inactive” in each case.
In the case of `CCCCCCCCCCCCN1CCOCC1`, the Potency entry in assay [1], in assay [2], in assay [3] and in assay [4] was “inactive” in each case.
Turning to `COCCOC(=O)C1=C(C)NC(C)=C(C(=O)OC/C=C/c2ccccc2)C1c1cccc([N+](=O)[O-])c1` (stereo not given), the Potency entry in assay [1], in assay [2], in assay [3] and in assay [4] was “inactive” in each case.
Turning to `CC(=O)Nc1ccccc1C`, the Potency entry in assay [1], in assay [2], in assay [3] and in assay [4] was “inactive” in each case.
Consider `CCCCCCCCCC(=O)N(C)C`, for which the Potency entry in assay [1], in assay [2], in assay [3] and in assay [4] was “inactive” throughout.
Turning to `COC(=O)c1ccc(NC(C)=O)cc1OC`, the Potency entry in assay [1], in assay [2], in assay [3] and in assay [4] was “inactive” throughout.
On to `CC(CSC(=O)c1ccccc1)C(=O)N1C[C@@H](Sc2ccccc2)C[C@H]1C(=O)O` (stereo not given in full), for which the activity, negative = inhibition in assay [1] was 0.861% [at 23.6 µM]. Besides, the activity change, negative = inhibition was -0.415% [at 23.6 µM] in assay [2], 13.2% [at 23.8 µM] in assay [3] and 2.18% [at 23.6 µM] in assay [4].
Take `C=CC(=O)NC(C)(C)C`: the Potency result in assay [1], in assay [2], in assay [3] and in assay [4] was “inactive” each time.
Take `CO[Si](C)(OC)OC`: the Potency result in assay [1], in assay [2], in assay [3] and in assay [4] was “inactive” in each case.
`NC(=O)Nc1ccc(Cl)c(Cl)c1`: the Potency result in assay [1], in assay [2], in assay [3] and in assay [4] was “inactive” in each case.
